Inhibition data for 115 molecules are collected here from PubChem BioAssay AID488890 (Southern Research Specialized Biocontainment Screening …, 2010).

In all, about 320,000 compounds went through this assay and about 1,300 (0.41%) were called active. Roughly 3% stayed inconclusive and do not appear here. How the calls were made is not given here. A selection follows. Potency and affinity values are given separately.

This assay is described as follows: growth inhibition of non-replicating M. tuberculosis (AID 488890).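 Further: plate controls were DMSO cells for no effect and high antibiotic wells for full effect.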 The conditions noted are these: Mycobacterium tuberculosis non-replicating, at 25 µM, stronger effect = higher value.
A word on the inhibition: it is the change of the read-out against control, counted positive when it falls. For `C/C(=N\OCC(=O)OCC(=O)Nc1cc(S(C)(=O)=O)ccc1Cl)c1ccc2c(c1)OCO2`, the inhibition worked out at 7.45%.
As to `Cc1ccccc1NC(=O)c1ccc(Cl)c(NC(=O)c2cccnc2)c1`, the inhibition was -8.32%.
On to `C[C@H](NC(=O)OC(C)(C)C)c1nnc(SCC(=O)Nc2cccc(Cl)c2)o1`, for which the inhibition is 16.3%.
The figure for `O=C(COc1ccccc1)N=C1SC2CS(=O)(=O)CC2N1c1cccc(F)c1` (stereo not given) is 1.19%.
As to `CC(=O)Oc1ccc2c(=O)c(-c3ccccc3)coc2c1`, the inhibition amounted to 15.7%.
`CCc1c(C)c2ccc(OCC(N)=O)cc2oc1=O`: the inhibition came to 10.3%.
Take `Cc1oc2cc(OC(C)C(=O)O)ccc2c(=O)c1Oc1ccccc1` (stereo not given): the inhibition is -10.2%.
`CCOc1ccc2c(=O)c(Oc3ccccc3)c(C)oc2c1`: the inhibition was 57%.
Regarding `COc1ccc2c(=O)c(-c3ccccc3)coc2c1`, the inhibition came to 12.5%.
As for `CC(C)Oc1ccc2c(=O)c(-c3ccccc3)coc2c1`, the inhibition came to 22.2%.
As to `CCN(CC)C(=O)Oc1ccc2c(=O)c(-c3ccccc3)coc2c1`, the inhibition is 62.3%.
Regarding `CCCOc1ccc2c(C)c(CC(=O)OC)c(=O)oc2c1`, the inhibition worked out at 3.51%.
The figure for `CCN(CC)C(=O)CN(c1ccc(Cl)cc1)S(=O)(=O)c1ccccc1` is 3.57%.
Turning to `NS(=O)(=O)c1ccc(NC(=O)c2cccc(Cl)c2)cc1`, the inhibition is -6.52%.
Consider `Cc1ccc(SCCC(=O)Nc2ccccc2C(=O)NC2CCCCC2)cc1`, for which the inhibition was -25.9%.
The figure for `Cc1cc(C)c(NC(=O)CN(C)S(=O)(=O)c2ccc3c(c2)n(C)c(=O)c(=O)n3C)c(C)c1` is -2.46%; for `C=CCN1CC(O)=C(c2ccccc2)C1=N` it is -5.76%.
Take `CN(C)C(=O)CSc1nnc(-c2cccnc2)n1-c1ccccc1`: the inhibition was -19.8%.
Take `Cc1ccc2ncnc(Nc3ccc(C)c(C)c3)c2c1`: the inhibition was determined as 17.8%.
Turning to `O=C(OCC#CCSc1nnc(-c2cccc3ccccc23)o1)c1cc2ccccc2o1`, the inhibition is 71.3%.
Consider `NC(=O)CSc1nnc(-c2ccncc2)o1`, for which the inhibition was found to be 1.06%.
`O=C(OCc1nnc(-c2ccccc2)o1)c1ccco1`: the inhibition was found to be 76.9%.
`CC(=NNC(=O)CSc1nc2ccccc2o1)c1ccco1`: the inhibition is 13.5%.
To `O=C(COC(=O)c1ccco1)Nc1nnc(-c2ccccc2)o1` belongs 4.16%.
As to `O=C(CSc1nc2ccccc2o1)N1CCN(C(=O)c2ccco2)CC1`, the inhibition was determined as 7.29%.
Consider `COc1ccc(-c2nnc(SCC(=O)c3cccs3)o2)cc1`, for which the inhibition was 63.8%.
In the case of `Cc1ccc(-c2nnc(COC(=O)c3ccco3)o2)cc1`, the inhibition came out at 60.2%.
As for `N#Cc1ccc(-c2ccc(F)cc2)nc1Oc1ccccc1`, the inhibition worked out at 2.75%.
Regarding `Cc1onc(-c2c(Cl)cccc2Cl)c1C(=O)NNc1ccccc1`, the inhibition amounted to 77.8%.
The figure for `CCC(CC)c1nnc(NC(=O)CS(=O)(=O)c2ccccc2)s1` is -1.72%.
Regarding `COCCOC(=O)c1c(NC(=O)CN2CCCc3ccccc32)sc(C(N)=O)c1C`, the inhibition was determined as 22.6%.
Take `COc1ccc(N(CC(=O)NC2CCCC2)C(=O)c2ccc(N3CCCCC3)nc2)cc1`: the inhibition was determined as 11%.
For the molecule `O=C(NNC(=O)c1cc2cc(Br)ccc2oc1=O)c1ccc(O)cc1O`, the inhibition worked out at 23.6%.
With `CC(C)c1nnc(NC(=O)c2cc3ccccc3o2)s1`, the inhibition is -9.61%.
As to `CCCc1nnc(NC(=O)c2cc3ccccc3o2)s1`, the inhibition was determined as 16.7%.
Take `Cc1nnc(NC(=O)c2cc3ccccc3o2)s1`: the inhibition came out at 16.8%.
As for `COCc1nnc(NC(=O)c2cc3ccccc3o2)s1`, the inhibition came out at 8.81%.
To `Cc1cccnc1NC(=O)c1cc2ccccc2oc1=O` belongs 66.8%; to `c1cc2c3c(cccc3c1)NC(c1ccc3c(c1)OCO3)N2`, 12.1%; to `CC1(C)Cc2c(c(-c3ccccc3)nc(N3CCOCC3)c2C(N)=O)CO1`, 0.34%.
Consider `CCCOc1ccc(-c2c(C(=O)N/N=C/c3ccc(OCC)cc3)nnn2-c2nonc2N)cc1`, for which the inhibition was 8.95%.
The figure for `COc1ccc(NC(=O)CSc2ccc3nnc(-c4ccccn4)n3n2)cc1OC` is -12%; for `COc1ccc2[nH]c(CN3CCC(CO)(CCOc4ccccc4)CC3)c(C)c2c1` it is 48.7%; for `Cc1nn(C)cc1CN1CCC(CO)(CCOc2ccccc2)CC1` it is -0.6%.
The figure for `COc1ccc(OC)c(C(=O)NC2CCSc3ccccc32)c1` (stereo not given) is 3.7%; for `O=C(Nc1cccc(NC(=O)C2CC3CCCC(C2)C3=O)n1)C1CC2CCCC(C1)C2=O` (stereo not given) it is 28.2%.
Take `Cc1ccc(N=c2ssnc2Cl)cc1`: the inhibition is 77.3%.
`Cc1cc(Cl)ccc1N=c1ssnc1Cl`: the inhibition stood at 19.9%.
The figure for `Cn1nc(C(=O)NCc2cccs2)c2ccccc2c1=O` is 40.9%; for `Cc1c(C(=O)O)sc2ncn(C)c(=O)c12` it is -3.22%.
In the case of `COC(=O)c1sc2ncn(-n3c(C)ccc3C)c(=O)c2c1C`, the inhibition worked out at 5.25%.
For the molecule `COc1cccc(NS(=O)(=O)c2nc3nc(C)cc(C)n3n2)c1`, the inhibition was -24.1%.
Consider `Cc1cc(C)n2nc(S(=O)(=O)NC(C)(C)C)nc2n1`, for which the inhibition is -0.21%.
To `COc1ccc(OCC(=O)N(C)CC2COc3ccccc3O2)cc1` (stereo not given) belongs 27.1%; to `COCc1nnc(NC(=O)c2cccc(NC(=O)C(C)C)c2)s1`, -15.2%.
In the case of `Cc1ccc(C(=O)N/C(=C\c2cccc([N+](=O)[O-])c2)C(=O)NC(Cc2ccccc2)C(=O)O)cc1` (stereo not given), the inhibition was 4.43%.
As to `Cc1ccc(N/C(N)=N/c2nc(C)cc(C)n2)cc1`, the inhibition came to 7.73%.
For `CC(=O)Nc1ccc(N/C(N)=N/c2nc(C)cc(C)n2)cc1`, the inhibition was -1.18%.
Consider `CC(C)(C)NC(=O)C(=O)NNC(=O)c1ccccc1`, for which the inhibition amounted to 10.8%.
Turning to `CC(C)(C)c1ccc(C(=O)NNC(=O)c2ccc(Cl)cc2)cc1`, the inhibition is -14.5%.
The figure for `O=C(CCC(=O)c1ccc(Br)cc1)Nc1cccnc1` is 40.4%; for `CCN(CC(=O)NC(C)C)C(=O)[C@@H](NC(=O)c1ccco1)C(C)C` it is -7.65%; for `CCCC(O)(CCC)C(=O)NNc1ccccc1` it is 23.3%.
On to `CCCCC(O)(CCCC)C(=O)NNc1ccccc1`, for which the inhibition is 36.2%.
On to `Cc1ccc(-c2nnc(SCC(=O)NCC3CCCO3)n2C)cc1` (stereo not given), for which the inhibition was -16.4%.
To `O=C(Nc1nnc(-c2ccc(Cl)cc2)o1)NC1CCCCC1` belongs -11.6%; to `CC(C)(C)C(=O)Nc1nnc(-c2ccncc2)o1`, 1.94%; to `O=C(Nc1nnc(-c2ccc(Cl)cc2)o1)c1ccc(N2C(=O)CCC2=O)cc1`, -7.34%.
Regarding `NC(=O)c1oc2ccccc2c1NC(=O)c1nc2ccccc2s1`, the inhibition turned out to be 5.47%.
Turning to `O=C(Nc1nnc(-c2ccc(Cl)cc2)o1)Nc1ccccc1Cl`, the inhibition is -7.45%.
To `Cc1ccccc1C(=O)Nc1nnc(-c2ccncc2)o1` belongs 30.5%; to `O=C(Nc1nnc(-c2ccc(Cl)cc2)o1)Nc1ccccc1F`, 11.3%.
Regarding `Cc1ccnc2nc(C(=O)Nc3nnc(-c4ccc(Cl)cc4)o3)nn12`, the inhibition came to 2.05%.
For `COCCN(C(=O)CSc1nc2ccccc2o1)c1c(N)n(Cc2ccccc2)c(=O)[nH]c1=O`, the inhibition stood at 10.9%.
As for `Cc1ccc(NC(=O)CCCCCCCCCCC2COCCO2)c(C)c1` (stereo not given), the inhibition is -9.85%.
`CN(C(=O)COC(=O)c1ccc(Br)c(S(=O)(=O)N2CCOCC2)c1)C1CCCCC1`: the inhibition stood at 11.1%.
The figure for `Cc1cc(-c2nnco2)c(C)n1-c1ccccc1` is 11.1%; for `O=C1NC2(CCCCCC2)C(=O)N1Cc1ccc([N+](=O)[O-])cc1` it is -2%; for `O=C1C(=O)N(CCN2CCOCC2)C(c2ccccc2F)/C1=C(\O)c1ccc(S(=O)(=O)N2CCOCC2)cc1` (stereo not given) it is 2.92%.
Consider `O=C(COc1ccccc1)N/N=C/c1sc(=O)n(Cc2cccc(C(=O)O)c2)c1Cl`, for which the inhibition was -0.36%.
To `CC[C@H](C)C(C(=O)N1CCN(C(=O)OC(C)(C)C)CC1)n1cc(C(CC(C)C)NC(=O)OC(C)(C)C)nn1` (stereo not given in full) belongs 10.5%; to `CCOC(=O)c1ccc(CNC(=O)Cn2nnc(-c3cccc(C)c3)n2)o1`, 4.91%; to `Cc1ccccc1NC(=O)COC(=O)CCSc1ccccc1`, 61.5%.
As to `CCOc1ccc(C(=O)n2cc(C(=O)OC)c3ccccc32)cc1`, the inhibition was found to be 24.8%.
On to `O=C1CCc2cc(S(=O)(=O)NCc3ccc(F)cc3)cc3c2N1CCC3`, for which the inhibition came to 22.8%.
For the molecule `COc1ccc(CNC(=O)CSc2ncn[nH]2)cc1OC`, the inhibition is -3.59%.
As for `COC(=O)c1ccc(NC(=O)CN2CCN(S(=O)(=O)c3cc(Cl)ccc3OC)CC2)cc1`, the inhibition turned out to be 54.1%.
Consider `COC(=O)c1sc(NC(=O)c2ccco2)c(C#N)c1C`, for which the inhibition came to 16.9%.
On to `CN1CCc2c(sc(NC(=O)c3ccco3)c2C(N)=O)C1`, for which the inhibition came out at 0.26%.
For `COC(=O)c1sc(NC(=O)c2c(OC)cccc2OC)c(C#N)c1C`, the inhibition was -6.6%.
In the case of `COC(=O)c1c(NC(=O)c2ccco2)sc2c1CCN(C(C)C)C2`, the inhibition turned out to be 2.92%.
With `COC(=O)c1c(NC(=O)Cc2ccccc2)sc2c1CCN(C(C)C)C2`, the inhibition is -13.3%.
In the case of `CN1CCc2c(sc(NC(=O)c3ccc(C(=O)c4ccccc4)cc3)c2C(N)=O)C1`, the inhibition is -13.4%.
As to `COc1ccc(/C(C)=N/OCC(=O)N=Nc2c(O)[nH]c3ccccc23)cc1`, the inhibition is -24.1%.
Consider `CCC(C)NC(=O)/C=C/c1cccs1` (stereo not given), for which the inhibition came to 59.1%.
Take `COc1ccc(CNC(=O)N2CCN(c3ccccc3OC)CC2)cc1`: the inhibition came to 1.13%.
As for `O=C(CCc1nc2ccccc2c(=O)[nH]1)Nc1nnc(SCc2ccc(F)cc2)s1`, the inhibition was -4.81%.
To `O=C(Cc1ccccc1)c1ccccc1C(=O)N1CCCCC1` belongs 9.16%.
`O=C(Nc1ccc(Cl)c(Cl)c1)Nc1nnc(-c2ccncc2)s1`: the inhibition worked out at 68.9%.
For the molecule `O=C(Nc1ccc(Cl)cc1)Nc1nnc(-c2ccncc2)s1`, the inhibition was found to be 16.2%.
In the case of `CC1CCCC(NC(=O)COC(=O)c2ccc(Cl)nc2)C1C` (stereo not given), the inhibition was -6.83%.
For the molecule `C=CCn1c(C)csc1=Nc1ccccc1C`, the inhibition came out at 10.7%.
Turning to `Cc1nn(Cc2ccccc2Cl)c(C)c1NC(=O)c1noc(C(C)C)c1[N+](=O)[O-]`, the inhibition is -8.32%.
Take `CCc1ccccc1NC(=O)c1noc(C(C)C)c1[N+](=O)[O-]`: the inhibition is -10.1%.
Regarding `O=C1CN(S(=O)(=O)c2ccccc2)CCN1`, the inhibition was determined as 3.07%.
To `O=C(CC(c1ccccc1)c1ccccc1O)NCc1ccccc1Cl` (stereo not given) belongs 23.8%; to `O=C1CSC(=S)N1c1cccnc1`, 11.9%.
As for `O=C(O)c1ccc(N=C2SCC(=O)N2Cc2ccccc2)cc1`, the inhibition turned out to be 7%.
Regarding `O=C1CSC(=Nc2ccc(Cl)cc2)N1Cc1cccnc1`, the inhibition was 1.07%.
As for `O=C(O)c1ccc(N2C(=O)CSC2=S)cc1`, the inhibition worked out at 74.2%.
Turning to `N#Cc1ccc(OCC(O)CN2CCN(CC(O)COc3ccc(C#N)cc3)CC2)cc1` (stereo not given), the inhibition is -21.4%.
For `Brc1ccc(-c2nnc(-c3cccnc3)o2)cc1`, the inhibition came to 68.4%.
The figure for `Cc1ccc(-c2nnc(-c3cccnc3)o2)cc1` is 37.8%; for `CN(C)S(=O)(=O)c1cccc(-c2nnc(SCc3cc(Cl)cc4c3OCOC4)n2N)c1` it is 23.1%.
To `Cc1onc(-c2ccccc2Cl)c1C(=O)Nc1ccccc1O` belongs 8.07%.
